Assay outcomes as filed in PubChem.
GPR151 ag = activates the human receptor GPR151; Q8TDV0; PathHunter beta-arrestin GPR151 cells, luminescence; activation, % at 11.2 µM; hit rate 1% among 650,000; in the data active means activation above about 4.9%;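 further: 0% = median of compound wells and 100% = cells with positive control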
FBW7 act = human FBW7 E3 ligase activation, primary screen. AID 1259310. Q969H0. AlphaScreen FBW7–phospho-cyclin E peptide binding, activator screen. hit rate 0.13% among 650,000. normalized activity (activation), % at 26.1 µM; in the data active means normalized activity above about 1.9%;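 further: purified mutant Fbw7 with reduced substrate affinity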
MITF inh = blocks human microphthalmia-associated transcription factor; inhibition, % at 2.6 µM; AlphaScreen MITF homodimerization, bead proximity signal; hit rate 0.91% among 650,000; O75030; AID 1259374; in the data active means inhibition above about 50%;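 further: 0% = vehicle wells with protein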
Target sequence (O75030 whole entry, looked up): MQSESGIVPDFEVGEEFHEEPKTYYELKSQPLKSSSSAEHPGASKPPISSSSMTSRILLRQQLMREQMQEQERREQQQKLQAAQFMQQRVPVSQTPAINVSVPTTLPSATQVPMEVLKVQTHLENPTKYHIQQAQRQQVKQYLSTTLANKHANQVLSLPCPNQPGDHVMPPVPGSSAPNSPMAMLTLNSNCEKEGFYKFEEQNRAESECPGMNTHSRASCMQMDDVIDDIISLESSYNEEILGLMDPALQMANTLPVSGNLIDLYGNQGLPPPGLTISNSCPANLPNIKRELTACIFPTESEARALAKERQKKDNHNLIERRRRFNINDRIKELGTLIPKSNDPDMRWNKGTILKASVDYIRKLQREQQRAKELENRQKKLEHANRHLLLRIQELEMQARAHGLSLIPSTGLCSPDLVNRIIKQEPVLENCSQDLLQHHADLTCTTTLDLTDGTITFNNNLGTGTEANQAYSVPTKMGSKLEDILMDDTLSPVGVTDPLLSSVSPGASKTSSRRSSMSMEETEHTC
TEAD-YAP block = TEAD-YAP interaction inhibition. HEK-TIYL cells, TEAD-Gal4/YAP UAS-luciferase luminescence. inhibition, % at 9.12 µM. hit rate 1.4% among 640,000. AID 1259422; in the data active means inhibition above about 32%;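 further: 0% = median of test compound wells and 100% = reference inhibitor wells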
GPR151 conf act = human GPR151 activation, confirmation screen; activation, % at 11.2 µM; GPR151 PathHunter beta-arrestin cells, luminescence, 90 min; % of EA-reagent control over plate median; AID 1508609; shares compounds with GPR151 ag; 6,700 tested, under 10 active;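 active means mean percent activation across replicates above the confirmation screen cutoff of 4.91%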
GPR119 ag = activates human GPR119 in a GPR151 counter-screen; activation, % at 11.2 µM; AID 1508611; hit rate 0.3% among 6,700; shares compounds with GPR151 ag; GPR119 PathHunter beta-arrestin cells, luminescence, 90 min; 0 = compound-well median, 100 = enzyme-acceptor control;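 active means mean percent activation in the counterscreen above 29.09%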;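 further: counterscreen on off-target GPR119 to flag nonselective hits from the GPR151 activator screen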
An asterisk follows results filed as active; ! = not confirmed by another sample. An excerpt weighted towards active compounds, which were near 3.5% of everything screened.

COC(=O)[C@H](Cc1ccccc1)NC(=O)c1cc(COc2c(F)cccc2F)on1 was read as GPR151 ag 5.6*, FBW7 act 0, MITF inh 13, TEAD-YAP block -31, GPR151 conf act 1 and GPR119 ag -5.
For Nn1c(SCC(=O)Nc2ccc(OCc3ccccc3)cc2)nnc1-c1ccccc1 the results were GPR151 ag 1, FBW7 act 0, MITF inh -2 and TEAD-YAP block -9.
`NC(=O)c1oc2ccccc2c1NC(=O)c1ccc(Cl)cc1` gave GPR151 ag 0, FBW7 act 0, MITF inh 6 and TEAD-YAP block 4.
Screening O=C(Nc1nnc(S(=O)(=O)N2CCc3ccccc32)s1)c1cccs1 returned GPR151 ag 5.2*, FBW7 act 0, MITF inh -13, TEAD-YAP block -2, GPR151 conf act 1 and GPR119 ag 3.
For CN(C)S(=O)(=O)c1ccc(C(=O)/C=C/c2ccccc2)cc1 the results were GPR151 ag -1, FBW7 act 0, MITF inh 8 and TEAD-YAP block -1.
Screening COc1cc(/C=C2\SC(=Nc3ccccc3)N(c3ccccc3)C2=O)ccc1OCc1ccc(C)cc1 returned GPR151 ag -2, FBW7 act 0, MITF inh 14 and TEAD-YAP block 1.
`O=C(Nc1cccc(C(F)(F)F)c1)C1C2CC3OC(=O)C1C3C2` (stereo unspecified) gave GPR151 ag 6.3*, FBW7 act 0, MITF inh 1, TEAD-YAP block -2, GPR151 conf act 1 and GPR119 ag 15.
For Cc1ccc(-c2csc(N3C(=O)CNC3=S)n2)cc1 the results were GPR151 ag 5.7*, FBW7 act 0, MITF inh 16, TEAD-YAP block -46, GPR151 conf act -2 and GPR119 ag -19.
`Cc1ccc(N2CCN(S(=O)(=O)c3cc(C(=O)Nc4cc(Cl)cc(Cl)c4)ccc3F)CC2C)cc1` (stereo unspecified) gave GPR151 ag 5.7*, FBW7 act 0, MITF inh 11, TEAD-YAP block 5, GPR151 conf act 0 and GPR119 ag 4.
Screening O=Cc1cccc(-c2ccc(NCCN3CCOCC3)nc2)c1 returned GPR151 ag 5.2*, FBW7 act -1, MITF inh 14, TEAD-YAP block -58, GPR151 conf act 0 and GPR119 ag -1.
`CCOc1ccc(-c2n[nH]c(C)c2Oc2ccc(F)cc2)c(O)c1` gave GPR151 ag 4.9*, FBW7 act 0, MITF inh -4, TEAD-YAP block 1, GPR151 conf act 0 and GPR119 ag -10.
COC(=O)c1ccc(C(=O)OC)c(NC(=O)CSc2nnc(-c3ccco3)o2)c1 was read as GPR151 ag 3, FBW7 act 0, MITF inh -6 and TEAD-YAP block -4.
Cc1ccc2c(c1)c(=O)c1ccccc1n2CCCC(=O)Nc1ccc(Br)cn1 was read as GPR151 ag 17*, FBW7 act 0, MITF inh -6, TEAD-YAP block 38*, GPR151 conf act 0 and GPR119 ag 16.
`COc1cc(OC)c(C(=O)Nc2ccc(Br)cc2C)cc1OC` gave GPR151 ag -3, FBW7 act 1, MITF inh 3 and TEAD-YAP block -59.
Cc1cccc(-n2nnnc2SCC(=O)NN2C(=O)NC(C)(c3ccccc3)C2=O)c1 (stereo unspecified) was read as GPR151 ag 6.9*, FBW7 act 0, MITF inh -8, TEAD-YAP block 8, GPR151 conf act 1 and GPR119 ag 12.
`CCOC(=O)c1c(NC(=O)CN2CCOCC2)sc(C(C)=O)c1C` gave GPR151 ag 8.4*, FBW7 act 0, MITF inh 24, TEAD-YAP block 7, GPR151 conf act 0 and GPR119 ag 9.
`O=C(CCC(=O)OCc1ccc([N+](=O)[O-])cc1)OCc1ccc([N+](=O)[O-])cc1` gave GPR151 ag 5.5*, FBW7 act 0, MITF inh -2, TEAD-YAP block -7, GPR151 conf act 0 and GPR119 ag 5.
`Fc1ccc(C2=NC3(CCCCC3)NC2=S)cc1` gave GPR151 ag 3, FBW7 act 0, MITF inh -8 and TEAD-YAP block 0.
`CCNC(=O)CC1SC(=Nc2ccc(OC)cc2)N(C)C1=O` (stereo unspecified) gave GPR151 ag -2, FBW7 act 0, MITF inh -8 and TEAD-YAP block -10.
Screening CC(C)(C)C(=O)Nc1nc(-c2cc3ccccc3o2)cs1 returned GPR151 ag 2, FBW7 act 0, MITF inh 9 and TEAD-YAP block -20.
CC1(C)CC(=NNC(=O)c2cccc([N+](=O)[O-])c2)CC(C)(C)N1 was read as GPR151 ag -1, FBW7 act 0, MITF inh 12 and TEAD-YAP block -2.
Screening COc1cc(NC(=O)COc2ccc(Cl)cc2)c(C(=O)O)cc1OC returned GPR151 ag 0, FBW7 act 0, MITF inh 8 and TEAD-YAP block -3.
For Cn1c(=O)c2c(nc(Cl)n2CC(=O)NCc2ccccc2)n(C)c1=O the results were GPR151 ag 6.5*, FBW7 act 0, MITF inh 15, TEAD-YAP block 12, GPR151 conf act 0 and GPR119 ag 7.
`Cc1cc(OCC(=O)NN2CCN(C)CC2)ccc1[N+](=O)[O-]` gave GPR151 ag 1, FBW7 act 0, MITF inh -8 and TEAD-YAP block -8.
For CC1CCN(CC(=O)Nc2ccc(Br)cc2)CC1 the results were GPR151 ag 1, FBW7 act 0, MITF inh -3 and TEAD-YAP block -25.
`Cc1ccc(N=c2c([N+](=O)[O-])nn(-c3ccccc3)n2O)c(Cl)c1` gave GPR151 ag 1, FBW7 act 0, MITF inh -2 and TEAD-YAP block 7.
For Cc1ccc(Oc2nc3ccccn3c(=O)c2/C=C(\C#N)C(=O)N2CCOCC2)cc1 the results were GPR151 ag 4.9*, FBW7 act 0, MITF inh 3, TEAD-YAP block 2, GPR151 conf act -1 and GPR119 ag -10.
`O=C(c1ccc2ccccc2n1)N1CCOCC1` gave GPR151 ag 5.4*, FBW7 act 0, MITF inh 7, TEAD-YAP block 7, GPR151 conf act 0 and GPR119 ag -5.
For Cc1cccc(C(=O)O/N=C(\N)c2ccc([N+](=O)[O-])cc2)c1 the results were GPR151 ag 5.6*, FBW7 act 0, MITF inh 2, TEAD-YAP block -7, GPR151 conf act 0 and GPR119 ag 4.
`O=C(c1cc(COc2ccc3ncccc3c2)on1)N1CCC(O)CC1` gave GPR151 ag 0, FBW7 act 0, MITF inh 7 and TEAD-YAP block 3.
